Screening results as filed in PubChem BioAssay.
HepG2 viability: counter-screen for TGF-b inhibitors: cytotoxicity in HepG2 cells; HepG2 CAGA-GFP viability, ATP luminescence, 18 h; actives 0.76% (n = 410,000); Potency, µM (titrated, usually from 46.1 µM), for the others: at the top dose activity change, negative = cytotoxicity, most hits filed as cytotoxic; note: potency is the fitted concentration of half-maximal effect
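CellTiter-Glo luminescence gave cytotoxicity after 18 hours at 37 degrees C. The cells were HepG2 CAGA-GFP in 1% FBS DMEM, stimulated with 500 pg/mL TGF-beta after compound addition. %Activity was normalised to no-cell wells (complete cell-killing) and DMSO (no toxicity), and curves were fitted and classified.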
TDP1 block: blocks human tyrosyl-DNA phosphodiesterase 1. Q9NUW8. recombinant TDP1, AlphaScreen DNA substrate cleavage. Potency, µM (highest dose often 130 µM), without a hit: at the highest dose activity change, negative = inhibition, usual class: inhibitors. actives 0.28% (n = 350,000); note: potency is the fitted concentration of half-maximal effect; % is set by controls: 0 for no effect and ±100 for the full control effect; nearly all actives have a fitted effect of over 40% in size
Target sequence (Q9NUW8 whole entry, looked up): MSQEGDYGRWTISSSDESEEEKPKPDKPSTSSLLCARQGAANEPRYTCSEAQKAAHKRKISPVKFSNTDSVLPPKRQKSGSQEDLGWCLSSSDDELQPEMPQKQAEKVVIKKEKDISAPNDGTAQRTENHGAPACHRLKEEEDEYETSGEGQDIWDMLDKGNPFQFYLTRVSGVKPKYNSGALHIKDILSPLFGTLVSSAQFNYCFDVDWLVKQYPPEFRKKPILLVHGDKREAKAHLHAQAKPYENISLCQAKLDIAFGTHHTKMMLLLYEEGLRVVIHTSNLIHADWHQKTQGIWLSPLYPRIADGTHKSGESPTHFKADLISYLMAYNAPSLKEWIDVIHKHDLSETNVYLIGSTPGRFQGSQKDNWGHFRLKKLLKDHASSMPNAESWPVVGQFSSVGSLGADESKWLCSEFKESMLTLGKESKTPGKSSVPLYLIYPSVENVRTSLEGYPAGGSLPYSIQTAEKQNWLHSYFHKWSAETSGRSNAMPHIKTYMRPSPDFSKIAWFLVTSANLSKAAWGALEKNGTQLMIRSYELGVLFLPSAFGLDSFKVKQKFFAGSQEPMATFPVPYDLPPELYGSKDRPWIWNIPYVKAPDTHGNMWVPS
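Steps: enzyme plus compound, 15 min RT; add biotin/phosphotyrosine-FITC oligonucleotide (15 nM final), react 5 min; add donor/acceptor beads (10 ug/ml final), 10 min; read AlphaScreen. Tdp1 at 1 nM final.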
TDP1 cell CPT: growth inhibition of DT40 Tdp1-/-;hTDP1 cells with camptothecin (screen for TDP1 inhibitors) | chicken DT40 Tdp1-/-;hTDP1 cells + 20 nM CPT, ATP luminescence, 48 h | Potency, µM (top dose mostly 46.2 µM), without a hit: at the highest dose activity change, negative = growth inhibition, hits mostly inhibitors | actives 12% (n = 420,000); note: potency is the fitted concentration of half-maximal effect; % is set by controls: 0 for no effect and ±100 for the full control effect; nearly all actives have a fitted effect of over 55% in size
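Cell growth measured by CellTiter-Glo luminescence after a minimum 48 h, 37 C compound exposure with 20 nM CPT in Tdp1-knockout DT40 cells stably expressing hTDP1, seeded 400/well; qHTS titration format.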
IL-1B inflam inh: blocks inflammasome-driven IL-1 beta release. activity change, % at 57.5 µM. AID 743279. actives 4.7% (n = 360,000). THP-1 LPS/ATP IL-1B secretion, AlphaLISA, 16 h; stronger effect = lower value; in the data active = activity change below about -50%; inconclusive = mostly about -30% to -49%; note: % is set by controls: 0 for no effect and ±100 for the full control effect
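THP-1 cells pretreated 1 hr with compounds (up to 57.5 uM final), then stimulated with LPS (250 ng/mL final) plus ATP (1.25 mM final); secreted IL-1B measured by AlphaLISA after 16 hr, decreased signal indicating inhibition.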
TDP1 cell noCPT: qHTS for Inhibitors of human tyrosyl-DNA phosphodiesterase 1 (TDP1): qHTS in cells in absence of CPT. DT40 Tdp1-/- hTDP1 cells, no CPT, ATP luminescence, 48 h. Potency, µM (highest dose often 46.2 µM), for inactives: top-dose activity change, negative = growth inhibition, hits mostly inhibitors. actives 15% (n = 420,000). AID 686978, 2013; note: potency is the fitted concentration of half-maximal effect; % is set by controls: 0 for no effect and ±100 for the full control effect; nearly all actives have a fitted effect of over 55% in size
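No-CPT arm: Tdp1-/-;hTDP1 DT40 cells (400/well) plus compounds, incubated ≥48 hr at 37 °C. Readout CellTiter-Glo luminescence.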
TGFb inhibitor: inhibitors of TGF-b signaling; HepG2 CAGA-GFP TGF-b/SMAD3 reporter, GFP fluorescence, 18 h; TGF-beta stimulated, 500 pg/mL final; actives 1.2% (n = 410,000); Potency, µM (series often up to 46.1 µM), inactives show top-dose activity, negative = inhibition, usual class: inhibitors; AID 588855; note: potency is the fitted concentration of half-maximal effect; % is set by controls: 0 for no effect and ±100 for the full control effect; nearly all actives have a fitted effect of over 65% in size
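HEPG2 CAGA-GFP cells (1000/well, DMEM with 1% FBS) were pre-incubated 2 h at 37 degrees C, given compound by pin tool, then stimulated with TGF-beta at 500 pg/mL final for 18 h before per-cell GFP fluorescence imaging.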
Numbers without * were called inactive; ? = inconclusive; / = no result shown; [ ] = dose if it differs, or a comment. Shown are actives, neighbours in structure and some others; about 19% of the full set was active somewhere. Unless noted, calls come from the whole dose curve; as a rule, active = well fitted curve in the direction sought with a large enough effect; inconclusive = small, poorly fitted or top-dose-only effect, or another doubt; inactive = no such curve, though single readings can be large; an effect the other way counts as inactive or inconclusive.

SMILES | HepG2 viability | TDP1 block | TDP1 cell CPT | IL-1B inflam inh | TDP1 cell noCPT | TGFb inhibitor
COc1ccc(CCNC(=O)Cc2ccc(NC3=NC4CS(=O)(=O)CC4S3)cc2)c(OC)c1 (configuration not stated) | 6% | / | 5% | -13 | -3% | -1%
CCCCN1C2=NCCCN2c2cc(C)c(C)cc21 | 1% | 1% | 18µM* | -3 | 23µM* | 1%
COc1ccc(OC)c(CNC(=O)CN(c2ccc(C)cc2)S(=O)(=O)N(C)C)c1 | 2% | 4% | -14% | / | -20% | -7%
Cc1cc(C)c(CN2CCN(C(=O)Cn3cnc4c(NCc5ccccc5)ncnc43)CC2)c(C)c1 | -10% | 2%[56.1 µM] | 5.8µM* | ? | 1.8µM* | ?
O=C(Oc1ccc2ccccc2c1)c1ccccc1 | 3% | / | 3% | 12 | -25% | -8%
COc1ccc(C(=O)Nc2ccc(N3CCN(C(=O)C(C)C)CC3)cc2)cc1[N+](=O)[O-] | 2% | -5% | ? | -7 | 12µM* | -2%
CCOC(=O)Cc1cc(=O)[nH]n(-c2ccccc2)c1=O | 4% | / | 3% | -7 | 7% | 10%
CCc1ccc(NC(=O)CC2C(=O)N(c3ccc(C)cc3)C(=O)N2C2CCCC2)cc1 (configuration not stated) | -13% | 1% | ? | / | 21µM* | ?
CS(=O)(=O)c1ccc(Nc2nc(C(N)c3ccccc3)cs2)cc1 (configuration not stated) | -1% | / | ? | -5 | ? | 2%
COc1ccc(Cl)cc1NC(=O)CCc1nnc2ccc(N3CCN(C)CC3)nn12 | -5% | -3% | 1% | -22 | 23% | 2%
CCN(CC(=O)Nc1ccc(C)c(S(=O)(=O)N2CCOCC2)c1)Cc1ccccc1 | -15% | 0% | 21µM* | -2 | ? | -14%
COc1ccccc1NS(=O)(=O)c1ccc(C(=O)NCC(c2ccccc2OC)N(C)C)cc1 (configuration not stated) | -4% | 6% | -11% | -23 | -13% | 4%
CN(C(=O)CSc1nc(C2CC2)n(-c2ccccc2)n1)C1CCS(=O)(=O)C1 (configuration not stated) | 16% | 0% | 26% | 5 | 3% | -3%
CC1=C(C(=O)N(C)C)CC(CC(=O)NC2CCCCC2)C(=O)N1CCC1=CCCCC1 (configuration not stated) | -10% | / | -5% | -21 | ? | 1%
COCCn1c(SCC(=O)Nc2ccc(OC)cc2OC)nc2ccccc2c1=O | -53% | / | -18% | 5 | 3% | -6%
O=C(c1ccc(S(=O)(=O)N2CCCCCC2)cc1)N1CCCC(C(F)(F)F)C1 (configuration not stated) | -18% | 2% | ? | 13 | ? | 4%
COc1ccc(Cn2nnnc2C(C(C)C)N2CCN(c3ccccc3OC)CC2)cc1 (configuration not stated) | 11% | 0% | 29µM* | -14 | 23µM* | 0%
Cc1ccc(Cl)cc1NC1=NC(=S)N(C(C)C)C12CCCCC2 | 5% | 5% | ? | -23 | 18µM* | -7%
Cc1ccc2c(c1C)OC(=O)CC2(C)C | 11% | 0% | -3% | 8 | -2% | ?
OC(c1ccccc1)c1nc(-c2csc3ccccc23)cs1 (configuration not stated) | -42% | / | ? | 69 | -2% | -27%
CCCc1c(C(=O)N/N=C/c2ccccc2C(F)(F)F)nnn1-c1nonc1N | 0% | 2% | -19% | 0 | -8% | 1%
CC(=O)N1CCCc2cc(S(=O)(=O)N(C)CC(=O)Nc3ccc(C(C)C)cc3)ccc21 | -36% | -3% | 18µM* | / | 23µM* | -8%
O=C(c1ccc(CSc2ccc(Cl)cc2)cc1)N1CCCC1 | -55% | -3% | ? | 10 | ? | ?
CN(C)S(=O)(=O)c1ccc2c(c1)C(=NO)c1cc(S(=O)(=O)N(C)C)ccc1-2 | -13% | / | ? | 9 | 8.2µM* | -11%
CCC1CCCCN1C(=O)COc1ccc(N(C)S(=O)(=O)c2ccc(C)cc2)cc1 (configuration not stated) | -26% | 2% | 21µM* | 4 | 15µM* | -11%
SMILES | HepG2 viability | TDP1 block | TDP1 cell CPT | IL-1B inflam inh | TDP1 cell noCPT | TGFb inhibitor
Cc1cnc(C(=O)N2CCc3c([nH]c4ccccc34)C2c2ccc(F)cc2)cn1 (configuration not stated) | -17% | 8% | -26% | 1 | ? | -26%
CC(Oc1ccc(F)cc1)C(=O)Oc1ccc(N(C)S(=O)(=O)c2ccccc2)cc1 (configuration not stated) | 0% | / | -23% | 6 | -26% | 0%
O=c1[nH]c(-c2ccccc2)ncc1OCc1ccccc1 | 9% | / | 13µM* | -7 | -22% | -2%
COc1ccc(S(=O)(=O)CCC(=O)N2CCN(c3ccc(C(C)=O)cc3)CC2)cc1 | -20% | -3% | ? | 0 | 15µM* | -2%
CC1(C(=O)Nc2ccc(Cl)c(C(F)(F)F)c2)Cc2c(-c3ccc(C(N)=O)cc3)ccnc2O1 (configuration not stated) | 16µM* | / | 18µM* | 23 | 15µM* | 11µM*
CCOC(=O)c1c(C)[nH]c(C)c1C(=O)COC(=O)/C=C/c1ccc(OC(F)F)cc1 | -10% | 3% | ? | -54* | ? | ?
